Measurements from PubChem BioAssay AID504832 (National Center for Advancing Translational Sciences (NCATS), 2011).
Hit rate of the full screen: of about 310,000 compounds, about 18,000 (5.8%) were called active. Roughly 22% stayed inconclusive and do not appear here. Only a selection was taken, and actives are over-represented in it overall. A number with no mark means an inactive call. The call rests on the fitted dose curve; in most records, active means well fitted inhibition curve with a large enough effect; inconclusive means small, poorly fitted or top-dose-only effect, or another doubt; inactive means no such curve, though single readings can be large or run the other way.

assay: Primary qHTS for delayed death inhibitors of the malarial parasite plastid, 48 hour incubation; details: P. falciparum luciferase growth in erythrocytes; series mostly up to 28.7 µM; activity change, negative = inhibition: at the top concentration
Source text: The goal of this screen is to discover new antimalarial compounds that act by inhibiting the development of the apicoplast in the malarial parasite Plasmodium falciparum. The biochemical processes that make this organelle essential for erythrocytic stage parasites are not well understood. However, antibiotics such as azithromycin and tetracycline, which target the apicoplast translational machinery, have a potent antimalarial effect.
We have developed a cell-based assay that measures parasite growth based on the expression of an integrated copy of a firefly luciferase reporter. To detect small molecules that cause this "delayed death" phenotype, erythrocytes infected with the luciferase-expressing parasites were incubated with compounds for either one or two generations, corresponding to 48 and 96 hours, respectively. Compounds that inhibit parasite growth in the second generation, but not the first, should be enriched in antimalarials that target the apicoplast. Growth inhibition is detected by a decrease in luciferase activity.
Assay Provider: David Fidock and Eric Ekland, Columbia University
Keywords: NIH Roadmap, MLPCN, MLI, MLSMR, qHTS, NCGC, qHTS, malaria, luciferase, viability
Four microliters of culture medium (RPMI 1640 with 0.5% w/v Albumax (GIBCO), 24 mM sodium bicarbonate and 10 ug/mL gentamycin) were dispensed by a Multi-drop Combi into white solid 1536-well plates (Grenier) and 23 nL compound was added by a pin tool. Four microliters of infected erythrocytes (2% hematocrit, 0.1% parasitemia final concentration) in culture medium were dispensed and the plates incubated for 48 hours at 37 C in 5% CO2. Two microliters of luciferase detection reagent was added and luminescence was detected by a ViewLux (PerkinElmer) reader.
On the % scale 0 is the no-effect control and ±100 the full control effect; potency means the concentration at half of the fitted maximal effect.

SMILES | activity change, negative = inhibition | Potency
Cc1c(C=O)n(C)n(-c2ccccc2)c1=O | 8.37% | 
COc1ccc2nc(SCc3ccccc3)nc(C)c2c1 | 255% | 
CCC1(c2ccccc2)C(=O)NC(=O)N(C)C1=O (stereo unspecified) |  | 16.9 µM (active)
CCOC(=O)c1c(-c2ccccc2)oc2cc(Br)c(O)c(C=O)c12 |  | 9.28 µM (active)
Cc1ccccc1-c1nc(C#N)c(NCc2ccco2)o1 | 4.33% | 
CCN(CC)c1ccc(NC(=O)CN2C(=O)NC3(CCc4ccccc43)C2=O)cc1 (stereo unspecified) | -23.1% | 
CC(=O)c1ccc(S(=O)(=O)N2CCC3(CC2)OCCO3)cc1 | -5.09% | 
CC(=O)Nc1ccc(NC(=O)CSc2nnnn2C2CCCCC2)cc1 | 0.533% | 
CCC(=O)c1ccc(OC(=O)/C=C/c2cc(OC)c(OC)c(OC)c2)cc1 | 10.4% | 
O=C(CN1CCCCCC1)N1c2ccccc2Sc2ccc(C(F)(F)F)cc21 |  | 13.1 µM (active)
COc1ccc(CNC(=O)C2CCN(S(C)(=O)=O)CC2)cc1 | 0% | 
Cc1cc(C)cc(N(CC(=O)NC2CCCC2)C(=O)CCC(=O)Nc2cc(C)on2)c1 | -38.6% | 
COc1ccc(C2(C)ON(c3ccccc3C(F)(F)F)C2=O)cc1 (stereo unspecified) |  | 6.57 µM (active)
O=C(O)C1CCCCC1C(=O)N1CCN(S(=O)(=O)c2ccc(F)cc2)CC1 (stereo unspecified) | 17.8% | 
NC(=O)C1CCN(C(=O)c2cn(-c3ccccc3)nc2-c2cccnc2)CC1 | 20.7% | 
O=S(=O)(Nc1cccc(-n2cnnn2)c1)c1cnc(Cl)c(Cl)c1 | -12.1% | 
CCOC(=O)N1CCN(S(=O)(=O)c2cc(Br)cc3c2N(C(=O)C2CC2)CC3)CC1 | -16.7% | 
COc1ccc(C2=NS(=O)(=O)N(C)C(C(=O)NC(C)c3ccccc3)=C2)cc1 (stereo unspecified) | 3.81% | 
COc1ccc(C[C@H](C(=O)O)N2C(=O)c3ccc(C(=O)O)cc3C2=O)cc1 | 11.4% | 
C[C@H](NC(=O)c1nc[nH]c1C(=O)N[C@@H](C)C(=O)OC(C)(C)C)C(=O)OC(C)(C)C |  | 9.28 µM (active)
O=C(CN1C(=O)C2C3CCC(C3)C2C1=O)Oc1ccc2ccccc2c1 (stereo unspecified) | 8.88% | 
O=C(Nc1cccnc1)c1cccc(S(=O)(=O)N2CCCC2)c1 | -11.3% | 

SMILES | activity change, negative = inhibition | Potency
COc1ccc(NC(=O)C2=C(C)NC(=O)NC2c2ccccc2[N+](=O)[O-])cc1 (stereo unspecified) | -0.334% | 
COc1cccc(CN(C)CC(O)COC(c2ccccc2)c2ccccc2C)c1 (stereo unspecified) |  | 8.28 µM (active)
COc1cc(C(=O)N2CCN(C/C=C/c3ccccc3)CC2)cc(OC)c1C |  | 10.4 µM (active)
COC(=O)c1ccc(CNC(=O)C2CCC(=O)N(Cc3cccc(F)c3)C2)cc1 (stereo unspecified) | -0.0903% | 
Cc1ccc(S(=O)(=O)N(C)C)cc1NC(=O)COC(=O)/C=C/c1cccs1 | 7.2% | 
COc1ccc(C(C(=O)NC2CCCCC2)N(C(=O)c2snc(C(N)=O)c2N)c2ccccc2OC)cc1 (stereo unspecified) |  | 14.7 µM (active)
O=C(NCCSCc1ccccc1)c1ccc(Cl)c(S(=O)(=O)N2CCOCC2)c1 |  | 10.4 µM (active)
COc1ccc2nc(C)cc(Nc3cccc(C(=O)O)c3)c2c1 | 30% | 
Cc1ccc(C2=NN(C(=O)CSc3nc(N)cc(N)n3)C(c3ccco3)C2)cc1 (stereo unspecified) | 5.49% | 
COC(=O)C1=C(c2ccc(F)cc2F)C[C@@H]2CC[C@H]1N2C(=O)NC1CC1 | 17.9% | 
NC(=O)C1CCN(C(=O)c2ccc(F)c(S(=O)(=O)N3CCOCC3)c2)CC1 | 5% | 
O=C(COc1ccc(Cl)cc1Cl)N/N=C/c1ccccn1 | -14% | 
CC(=O)N/C(=C\c1ccccc1)C(=O)OC(C)C(=O)N(C)c1ccccc1 (stereo unspecified) | -7.82% | 
CCNC(=O)NC(=O)C(C)OC(=O)c1cc(S(=O)(=O)N2CCCCCC2)ccc1OC (stereo unspecified) | 12% | 
COc1ccc(OCCCCN2CCC(C)CC2)cc1 | -11.4% [at 0.00184 µM] | 
Cc1sc2nc(CSCC(=O)NC3CCCCC3)[nH]c(=O)c2c1C | 47.3% | 
O=C(COC(=O)c1ccccc1)Nc1ccc(Cl)cc1C(=O)c1ccccc1 | 12.9% | 
Cc1csc(NC(=O)CSc2nc(=O)cc(N)n2-c2ccc(F)cc2)n1 | -0.578% | 
NC(=O)COC(=O)/C=C/c1ccc2ccccc2n1 | 0% | 
CCN1C(=O)[C@H]2[C@@H](c3ccc(-c4ccc(OC)cc4)cc3)N[C@@](Cc3ccccc3)(C(=O)OC)[C@H]2C1=O |  | 9.28 µM (active)
CN1C(C(=O)NCc2ccco2)CC2Cn3c(nc4ccccc43)C21 (stereo unspecified) | -29.7% | 
N#CC(C#N)=CN=c1ccn(Cc2ccc(Cl)cc2Cl)cc1 |  | 2.94 µM (active)

SMILES | activity change, negative = inhibition | Potency
COCCN1CCN(C(=O)c2cc(COc3ccc(F)cc3Cl)on2)CC1 | 5.96% | 
O=C(CN1CCN(C(=O)c2ccco2)CC1)Nc1ccc(Cl)c(C(F)(F)F)c1 | -1.32% | 
O=C(CCCN1C(=O)/C(=C\c2ccco2)SC1=S)Nc1cccc2ccccc12 | 5.18% | 
COc1ccc(C=C(C#N)C#N)c(CSc2ccccn2)c1 | -16.3% | 
CCOC(=O)N1CCC(c2cc(=O)n(-c3ccccc3)[nH]2)CC1 |  | 9.28 µM (active)
COCCOC(=O)C1=C(C)Nc2nc(C)nn2C1c1ccccc1 (stereo unspecified) | 3.78% | 
Cc1ccc(S(=O)(=O)CCC(=O)OCC(=O)NCCc2ccc(S(N)(=O)=O)cc2)cc1 | -10.4% | 
Cc1ccc(NC(=O)CN(C)C(=O)Cn2nnc(-c3ccccc3)n2)cc1 | 12% | 
CC(=O)Nc1ccc(NC(=O)C(NS(=O)(=O)c2ccc3c(c2)OCCO3)C(C)C)cc1 (stereo unspecified) | -15.4% | 
CCc1ccc(NC(=O)CCNS(=O)(=O)c2cccs2)cc1 | 28.1% | 
COc1ccc(CN2C(=O)CN=C2Nc2ccc(C)cc2C)cc1 | -2.89% | 
COc1ccc(C2CC(c3ccccc3)=NN2C(=O)COC(=O)COc2ccccc2)cc1 (stereo unspecified) | -0.759% | 
Cc1cc(=O)cc(C)n1-c1ccc(Cl)c(Cl)c1 | -14.4% | 
COc1ccc(Cl)cc1NC(=O)c1cccc(N2C(=O)C3CC=CCC3C2=O)c1 (stereo unspecified) | 20.4% | 
CC1CC(C)CN(S(=O)(=O)c2cccc3nonc23)C1 (stereo unspecified) | 32.9% | 
Cc1nnc(SCC(=O)Nc2cccc(N)c2)n1-c1ccccc1 | 0% | 
COc1ccc(CCN(C)CCN2C(=O)c3ccccc3C2=O)cc1OC | 0.247% | 
Cc1cccc(N(C)C(=O)c2cc(S(=O)(=O)N3CCCCC3)c[nH]2)c1 | 8.72% | 
CCCN(CCC)c1nc2c(C)cccn2c(=O)c1/C=C1/SC(=S)N(Cc2ccco2)C1=O |  | 1.31 µM (active)
O=c1ccn(Cc2ccccc2Cl)cc1 | 15.8% | 
O=Cc1cn(-c2ccccc2)nc1-c1ccccn1 | 21.5% | 
CCc1nc(Nc2ccc3nccnc3c2)c2oc3ccccc3c2n1 |  | 1.04 µM (active)
